“And” between values parts separate entries of the source, which are not always exact repeats. Equal entries are not always repeated. Inconclusive results are not listed. Where a call stands in place of a potency, no number is given. Where a structure was tested more than once in an assay, its records may differ in their call. The source made the active and inactive calls. Calls follow the shape of the dose curve; as a rule, active = well fitted curve in the direction sought with a large enough effect; inconclusive = small, poorly fitted or top-dose-only effect, or another doubt; inactive = no such curve, though single readings can be large; an effect the other way counts as inactive or inconclusive.
Tests used:
[1] = MultiTox-Fluor Cytotoxicity Assay - LYMP1-002 - Live Cells (AID 955);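 also: cells exposed to compound for 16 hours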
Procedure, shortened: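 LYMP1-002 lymphoblastoid cells; 2500 cells/well; 16 hr compound exposure, 37 C; MultiTox-Fluor reagent 60 min RT; live-cell fluorescence Ex/Em=405/510; qHTS concentration-response, Hill-equation AC50; tetraoctylammonium bromide positive control.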

[2] = MultiTox-Fluor Cytotoxicity Assay - LYMP1-002 - Dead Cells (AID 960); also: nearly all actives have a fitted effect of over 60% in size; also: potency is read from the fitted curve at half-maximal effect
Procedure, shortened: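 Readout: fluorescence at 485/520 from cell-impermeant bis-AAF-R110 cleaved by proteases leaking from damaged cells. LYMP1-002 lymphoblastoid line, 16 hr compound treatment at 37 C, concentration-response in qHTS format; Hill-equation AC50 values.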

[3] = MultiTox-Fluor Cytotoxicity Assay - LYMP1-003 - Dead Cells (AID 961);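 also: cells exposed to compound for 16 h at 37 °C; nearly all actives have a fitted effect of over 70% in size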
Procedure, shortened: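 LYMP1-003 lymphoblastoid, 2500 cells/well, 5 hr settle then 16 hr cpd at 37 C; MultiTox-Fluor reagent 60 min RT; Ex/Em 485/520 dead-cell signal; norm. DMSO = 0%, 15 uM tetraoctylammonium bromide = 100%; Hill AC50.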

[4] = MultiTox-Fluor Cytotoxicity Assay - LYMP1-003 - Live Cells (AID 962);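 also: cells exposed to compound for 16 hours at 37 °C; cytotoxic hits lower the live-cell protease signal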
Procedure, shortened: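 Readout: live-cell fluorescence (Ex/Em=405/510) from GF-AFC cleavage after 60 min MultiTox-Fluor reagent at room temperature. Lymphoblastoid LYMP1-003 cells, 16 hr compound treatment, 37 C. Concentration-response fitted to standard Hill equation for AC50.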

[5] = Cell Viability - LYMP1-003 - Assay at 24 hr (AID 963)
Procedure, shortened: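 CellTiter-Glo luminescence (intracellular ATP) read after 24 hr, 37 C compound exposure of 2500 LYMP1-003 human lymphoblastoid cells/well in complete medium; qHTS concentration series; AC50 via standard Hill equation.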

[6] = Cell Viability - LYMP2-003 (AID 965);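 also: cells exposed to compounds for 24 h before reading; nearly all actives have a fitted effect of over 50% in size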
Procedure, shortened: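 CellTiter-Glo luminescence (cellular ATP) after 24 h compound exposure at 37 C in complete medium; 2500 cells/well, 5 h settling beforehand. Concentration-response fitted to standard Hill equation for AC50. Tetraoctylammonium bromide served as positive control.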

[7] = Cell Viability - LYMP2-004 (AID 966); also: nearly all actives have a fitted effect of over 65% in size
Procedure, shortened: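 Luminescent ATP read-out (CellTiter-Glo, 30 min RT) after 24 hr compound exposure at 37 C; 2500 lymphoblastoid cells/well, complete medium. Decrease in ATP = cytotoxicity; AC50 from standard Hill model.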

[8] = Cell Viability - LYMP2-005 (AID 967); also: series mostly up to about 92 µM
Procedure, shortened: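 Steps: seed 2500 LYMP2-005 cells/well, incubate 5 h at 37 C, add compound, incubate 24 h at 37 C, add CellTiter-Glo, wait 30 min at RT, read luminescence. Concentration-response data fitted to Hill equation for AC50.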

[9] = Cell Viability - LYMP2-009 (AID 968); also: series mostly up to about 92 µM; nearly all actives have a fitted effect of over 55% in size
[10] = target: Alpha-galactosidase (Coffea arabica) (UniProt Q42656); test: Counterscreen for Glucocerebrosidase Inhibitors: qHTS Assay for Coffee Bean alpha-Galactosidase at pH 4.5 (AID 957); also: series mostly up to about 77 µM
Procedure, shortened: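 Fluorogenic read-out: 4-methylumbelliferone at Ex 365/Em 440 nm after NaOH/glycine stop (pH 10). Enzyme 2 nM, 4-MU-alpha-galactoside 80 uM, citrate buffer pH 4.5, 20 min RT; normalized to no-enzyme and enzyme controls.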

Chain of Alpha-galactosidase (Coffea arabica) (Q42656 whole entry, looked up): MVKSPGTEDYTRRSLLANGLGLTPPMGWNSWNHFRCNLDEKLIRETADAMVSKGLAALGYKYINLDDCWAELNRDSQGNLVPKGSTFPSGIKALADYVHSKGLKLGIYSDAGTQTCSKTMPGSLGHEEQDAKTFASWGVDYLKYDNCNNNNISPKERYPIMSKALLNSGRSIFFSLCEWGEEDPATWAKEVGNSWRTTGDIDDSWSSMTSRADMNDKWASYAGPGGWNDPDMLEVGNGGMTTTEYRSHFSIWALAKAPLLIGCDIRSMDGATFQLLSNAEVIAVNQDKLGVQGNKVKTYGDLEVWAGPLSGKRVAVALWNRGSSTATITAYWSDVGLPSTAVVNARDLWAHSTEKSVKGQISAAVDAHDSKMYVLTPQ

| SMILES | outcome [1] | Potency [2] | outcome [3] | outcome [4] | outcome [5] | outcome [6] | outcome [7] | outcome [8] | outcome [9] | outcome [10] |
| --- | --- | --- | --- | --- | --- | --- | --- | --- | --- | --- |
| COc1cc(OC)c(OC)cc1C=O | inactive | inactive | inactive | inactive | inactive | inactive | inactive | inactive | inactive |  |
| Nc1ccccc1 | inactive |  | inactive | inactive | inactive | inactive | inactive | inactive | inactive |  |
| Nc1ccccc1C(=O)O | inactive | inactive | inactive | inactive | inactive | inactive | inactive |  | inactive |  |
| Oc1ccc(Cl)cc1 | inactive | inactive | inactive | inactive | inactive | inactive |  |  | inactive |  |
| C[C@]12CCC(=O)C=C1CC[C@@H]1[C@@H]2CC[C@]2(C)C(=O)CC[C@@H]12 | inactive | inactive and 15.8 µM (active) | inactive | inactive | inactive | inactive | inactive | inactive | inactive | inactive |

Reference: PubChem BioAssay (NCATS)
